SW480 rerep: A quantitative high throughput screen for small molecules that induce DNA re-replication in SW480 colon adenocarcinoma cells. SW480 DNA re-replication, Hoechst DNA content imaging, 48 h. Potency, µM (series often up to 46.1 µM), for the others: at the top dose re-replication activation, hits mostly activators. 340,000 tested, 1.8% active. AID 624297, 2012; further: % of control where 0% means no effect; nearly all actives have a fitted effect of over 55% in size
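Image-based read-out: total Hoechst fluorescence of nuclei (405 nm excitation, 500-530 nm emission), with hits raising the fraction of high-intensity nuclei. SW480 colon cells incubated 48 hr with compounds at 37 C.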
HT1080NT lethal: qHTS for induction of synthetic lethality in tumor cells producing 2HG: qHTS for the HT-1080-NT fibrosarcoma cell line. HT-1080-NT fibrosarcoma viability, CellTiter-Glo ATP luminescence, 48 h. 360,000 tested, 1.6% active. Potency, µM (doses to about 46.1 µM), for the others: at the highest dose activity, negative = less viability, actives largely listed as cytotoxic. AID 686970, 2013;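 further: NT is the 2HG producing partner of a matched IDH1 knockdown line; 0% = DMSO-treated cells and -100% = media-only wells without cells; nearly all actives have a fitted effect of over 55% in size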
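Luminescent CellTiter-Glo readout after 48 hours of compound exposure at 37 degrees C defined viability of HT-1080-NT cells. Activity was normalized to DMSO wells and cell-free media wells; concentration-response curves were fitted and assigned curve classes.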
HT1080 IDH1KD tx: qHTS for induction of synthetic lethality in tumor cells producing 2HG: qHTS for the HT-1080-IDH1KD cell line | HT-1080 IDH1 knockdown viability, ATP luminescence, 48 h | Potency, µM (titrated, usually from 46.1 µM), without a hit: at the highest dose activity, negative = toxicity, usual class: cytotoxic | 360,000 tested, 2% active;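 further: 0% = DMSO wells and -100% = cell-free medium wells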
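CellTiter-Glo luminescence after 48 h compound exposure at 37 degrees C of IDH1-knockdown HT-1080 cells in 5% FBS RPMI. %Activity scaled between DMSO wells and cell-free media wells, with curves fitted and assigned curve classes.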
MCF10A rereplic: A quantitative high throughput screen for small molecules that induce DNA re-replication in MCF 10a normal breast cells | AID 624296, 2012 | MCF 10A DNA re-replication, Hoechst nuclear intensity, 48 h | 350,000 tested, 2.9% active | Potency, µM (top dose mostly 46.1 µM), inactives show at the highest dose activity, positive = re-replication, hits mostly activators; further: % of control where 0% means no effect; nearly all actives have a fitted effect of over 50% in size
KB-V1 cytotox: qHTS assay for MDR1-selective chemotherapeutics: Primary screen using the drug-selected MDR subline cells KB-V1 | KB-V1 MDR cells viability, CellTiter-Glo, 72 h | Potency, µM (titrated, usually from 46.1 µM), most hits filed as cytotoxic | 400,000 tested, 3.4% active | AID 1347076, 2019; further: on the % scale 0 is the no-effect control and ±100 the full control effect; nearly all actives have a fitted effect of over 60% in size
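Compound-treated KB-V1 multidrug-resistant cells, 72 h, 37 degrees C; viability by CellTiter-Glo. Fitted qHTS curves give the values.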
KB-3-1 tox: qHTS assay for MDR1-selective chemotherapeutics: Primary screen using the parental adenocarcinoma cell KB-3-1; KB-3-1 viability, CellTiter-Glo ATP luminescence, 72 h; Potency, µM (titrated, usually from 46.1 µM), actives largely listed as cytotoxic; 400,000 tested, 1.4% active; AID 1347075, 2019; further: on the % scale 0 is the no-effect control and ±100 the full control effect; nearly all actives have a fitted effect of over 60% in size
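Luminescent ATP read-out (CellTiter-Glo) measures survival of drug-naive KB-3-1 cells after 72 h compound exposure at 37 °C. Titration series was screened from lowest to highest concentration, with DMSO vehicle plates as background controls.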
Numbers without * were called inactive; i = inactive; ? = inconclusive; / = no result given; [ ] = dose if it differs, or a comment. Hits are enriched below; roughly 7.9% of the tested compounds scored in any of these assays. The call rests on the fitted dose curve; in most records, active means well fitted curve in the direction sought with a large enough effect; inconclusive means small, poorly fitted or top-dose-only effect, or another doubt; inactive means no such curve, though single readings can be large; an effect the other way counts as inactive or inconclusive. Potency means the concentration at half of the fitted maximal effect.

SMILES	SW480 rerep	HT1080NT lethal	HT1080 IDH1KD tx	MCF10A rereplic	KB-V1 cytotox	KB-3-1 tox
Cc1ccc(C)c(S(=O)(=O)N2CCN(C(=O)CCNS(=O)(=O)c3ccc(C)c(C)c3)CC2)c1	0.9%	-8.8%	-25.1%	12.4%	2.91µM*	?
COc1ccc(-c2nc(CSCC(=O)NCCC3=CCCCC3)c(C)o2)cc1OC	7.0%	-20.7%	-9.0%	3.8%	20.6µM*	i
C#CCCc1ccccc1/C=[N+](/C)[O-]	-4.1%	-5.7%	-0.8%	-8.8%	i	i
O=C(CNC(=S)NC(=O)c1ccc(Br)o1)c1ccccc1	20.6µM*	-1.2%	-0.9%	6.51µM*	i	i
O=C(NC1c2ccccc2-c2ccccc21)c1ccccc1	-7.4%	-3.0%	-0.5%	-1.1%	i	i
COc1ccc(C(CNC(=O)c2cc3c(s2)CCC(C)C3)N2CCCC2)cc1 (stereo not given)	?	?	?	?	i	20.6µM*
CC1CCCCN1C(=O)c1cc(-c2ccc3c(c2)OCO3)on1 (stereo not given)	1.9%	12.2%	2.3%	-2.3%	i	i
Oc1cn2c(n1)Nc1ccc(Cl)c(Cl)c1C2	2.0%	/	/	0.7%	/	/
Cn1cnnc1SCC(=O)NNC(=O)COc1ccc(Cl)cc1	-17.4%	7.8%	11.6%	0.581µM*	?	i
CC(=O)Nc1cccc(NC(=O)CSc2nc(C3CC3)nc3ccccc23)c1	?	?	?	17.7%	i	i
Cc1ccc(OCCN2CCCC2)cc1	14.6µM*	-2.1%	-3.0%	?	i	i
NC(=O)c1c(N)sc(=S)n1-c1ccccc1	-1.4%[9.22 µM]	0.1%	1.7%	6.51µM*	i	i
CC(C)c1ccc(NC(=O)Nc2csc3c2CCCC3)cc1	/	/	/	/	i	?
COc1cccc(NC(=O)CN(C)C(=O)Cc2ccc3c(c2)CCC3)c1	-4.3%	3.2%	-6.6%	1.8%	14.6µM*	i
O=C1C[C@@H]2C(=O)N(c3ccccc3)C(=O)[C@@H]2[C@@H]2CN(S(=O)(=O)c3ccccc3)[C@@H](c3ccccc3)[C@H]12	/	4.1%	7.8%	/	i	i
CCOC(=O)C1(CC2CC2)CCN(Cc2cnc(-c3ccc(OC)cc3)nc2)CC1	-45.0%	-9.5%	?	13µM*	?	?
Cc1cccc(C)c1N(CC(=O)N1CCN(c2ccccc2F)CC1)S(C)(=O)=O	-6.5%	8.2%	2.7%	0.651µM*	i	i
Cc1cccc(NC(=O)c2nc[nH]c2C(=O)NCCCNC(=O)c2[nH]cnc2C(=O)Nc2cccc(C)c2)c1	-7.9%	11.7%	12.1%	-17.0%	i	i
COc1ccc(O)c(/C=N/NC(=O)CCC(=O)Nc2cccc(C)c2)c1	5.8µM*	?	?	?	?	i
N#C/C(=C/C=C/c1ccccc1)C(=O)Nc1ccccc1	?	-20.8%	?	17.0%	16.4µM*	i
CNc1nc(Cl)nc2c1ncn2-c1ccccc1	8.7%	-11.9%	-9.5%	3.3%	6.51µM*	14.6µM*
CS(=O)(=O)Nc1ccc(-c2ccc(/C=C3\SC(N)=NC3=O)o2)cc1	13.5%	12.5%	-2.1%	23.1µM*	i	i
CC(C)(C)OC(=O)NC(CO)c1cn([C@@H](Cc2cc3ccccc3[nH]2)C(=O)N2CCN(C(=O)OC(C)(C)C)CC2)nn1 (stereo not given in full)	-15.7%	10.5%	14.0%	?	i	i
CCOc1ccc(-c2cn3c(n2)sc2cc(C(=O)NCCCN4CCCCCC4)ccc23)cc1	/	/	/	/	?	i
CCCCC[C@@H]1C=C(C(=O)O)[C@H](c2ccc(C)cc2)N1S(=O)(=O)c1ccc(C)cc1	-28.4%	-0.9%	-8.5%	-55.7%	i	i
SMILES	SW480 rerep	HT1080NT lethal	HT1080 IDH1KD tx	MCF10A rereplic	KB-V1 cytotox	KB-3-1 tox
OB(O)c1ccc(Cl)s1	/	/	/	/	i	i
CCCOC(=O)c1ccc(-n2nnnc2SCC(=O)N2CCCCC2)cc1	3.7%	-7.3%	-17.4%	-181.3%[0.0737 µM]	i	i
CC(C)(C)C(=O)Nc1nc(-c2ccccc2)ns1	-5.9%	-25.2%	-18.6%	?	14.6µM*	?
CCOc1cc(S(=O)(=O)NCc2ccc(OC)cc2)c(OCC)cc1-n1cnnn1	?	12.6µM*	8.91µM*	?	5.17µM*	i
COC(=O)[C@]1(Cc2ccccc2)N[C@H](CN(C)C(=O)NC(C)C)[C@@H]2C(=O)N(C)C(=O)[C@@H]21	0.8%[9.22 µM]	16.1%	16.5%	0.0%	?	i
Cc1cccc(NC(=O)N2CCC(C(=O)c3ccc(F)cc3)CC2)c1	2.31µM*	-26.9%	?	-0.3%	i	i
CCOC(=O)C(NC(=O)Nc1ccc(F)cc1)(OCC)C(F)(F)F (stereo not given)	-4.6%	3.8%	7.6%	3.7%	i	i
OC[C@@H]1CN(Cc2ccc(Cl)cc2)C[C@H](n2cnc3c(N4CCN(c5ccccc5)CC4)ncnc32)O1	/	18.4µM*	16.4µM*	/	?	?
Cc1cc(=O)oc2cc(OCC(=O)NC3CCCCC3)c(Cl)cc12	-3.3%	?	25.6%	-12.7%	i	i
COc1ccc(-c2nn(CC(=O)N(C)C)c(=O)c3ccccc23)cc1	-11.4%	-2.9%	1.7%	?	i	i
COc1cccc(NC(=O)CSC2=Nc3ccccc3C3=NC(CCC(=O)NCc4ccco4)C(=O)N23)c1 (stereo not given)	/	/	/	/	i	i
COc1cccc(N2CCN(C(=O)c3ccc(CS(=O)c4ccccc4C)o3)CC2)c1 (stereo not given)	5.8µM*	0.461µM*	0.731µM*	?	?	1.03µM*
Cc1cc(C)cc(C(=O)NCCn2cc(SCC(=O)N3CCOCC3)c3ccccc32)c1	2.2%	-9.8%	2.2%	-6.5%	i	i
Cc1cc(NC(=O)C2CCCCC2)n(-c2nc3ccccc3[nH]2)n1	1.9%	?	?	?	?	?
CCOC(=O)c1[nH]c2ccc(C)cc2c1N	1.1%	2.3%	2.6%	4.4%	?	i
C#CCN(C[C@@H]1[C@@H](OC(=O)NC2CC2)[C@@H](OC(=O)NC2CC2)Cn2c(=O)n(CCCCCC)c(=O)n21)S(=O)(=O)c1ccc(C)cc1	/	-18.5%	-13.7%	/	i	i
CCC(CC)C1C(C#N)=C(N)Oc2n[nH]c(C)c21 (stereo not given)	20.6µM*	11.2µM*	11.2µM*	?	i	i
COc1ccc(-c2csc3ncnc(N4CCN(c5ccccc5O)CC4)c23)cc1	16.7%	0.7%	-4.5%	?	i	i
CC(=O)Nc1ccc(S(=O)(=O)NCCC(=O)Nc2ccc(C)cn2)cc1	0.7%	0.0%	-0.9%	1.5%	i	i

Screens (PubChem BioAssay)
